An excerpt weighted towards active compounds, which were near 6.2% of everything screened.
VP16 counter – VP16 counterscreen qHTS for inhibitors of ROR gamma transcriptional activity | Potency, µM (series often up to 53.6 µM), for the others: at the top dose activity, negative = inhibition, actives largely listed as inhibitors | actives 3.5% (n = 310,000) | AID 2546, 2010 | Drosophila S2 Gal4-VP16 UAS-luciferase, luminescence, 20 h;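 note: Gal4-VP16 expression switched on by copper sulfate through the metallothionein promoter; nearly all actives have a fitted effect of over 50% in size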
Luc counter – Counterscreen for Luciferase (Kinase-Glo TM) Inhibition; Kinase-Glo luciferase, ATP luminescence, 8 min; Luciferin 4-monooxygenase (Photuris pensylvanica), Q27757; Potency, µM (series often up to 38.3 µM), for the others: at the top dose activity change, negative = inhibition, usual class: inhibitors; actives 0.28% (n = 200,000); AID 1379, 2008; note: nearly all actives have a fitted effect of over 60% in size
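Luminescence was the read-out, taken after 8-minute incubation at ambient temperature. Luciferase turned over luciferin with 10 uM ATP in imidazole pH 7.2 buffer containing KCl, MgCl2, Tween 20 and BSA.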
RORgamma inh – qHTS for inhibitors of ROR gamma transcriptional activity. Drosophila S2 Gal4-RORgamma UAS-luciferase reporter, 20 h. Potency, µM (doses to about 53.6 µM), for the others: at the top dose activity change, negative = inhibition, actives largely listed as inhibitors. actives 5.4% (n = 310,000); note: nearly all actives have a fitted effect of over 60% in size
Target sequence (P51450 whole entry, looked up, the tested form may be a part): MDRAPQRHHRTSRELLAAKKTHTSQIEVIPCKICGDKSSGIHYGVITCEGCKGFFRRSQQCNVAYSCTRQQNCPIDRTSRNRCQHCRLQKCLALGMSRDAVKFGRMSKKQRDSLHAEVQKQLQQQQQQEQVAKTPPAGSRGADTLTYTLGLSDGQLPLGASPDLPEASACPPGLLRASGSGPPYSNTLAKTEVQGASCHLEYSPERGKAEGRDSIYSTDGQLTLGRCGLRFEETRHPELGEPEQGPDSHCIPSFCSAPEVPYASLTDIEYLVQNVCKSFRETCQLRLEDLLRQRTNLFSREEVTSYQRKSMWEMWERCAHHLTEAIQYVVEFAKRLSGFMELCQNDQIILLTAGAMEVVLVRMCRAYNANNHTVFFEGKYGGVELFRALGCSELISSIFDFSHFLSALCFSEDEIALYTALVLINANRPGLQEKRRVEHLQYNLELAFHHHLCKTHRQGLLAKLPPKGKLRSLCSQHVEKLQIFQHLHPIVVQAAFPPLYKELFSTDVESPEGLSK
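Luciferase reporter read in Schneider cells carrying Gal4-RORγ (mouse) and UAS-Photinus luciferase; cells given compound 1 h before 700 uM copper sulfate induction, then incubated 20 h at ambient temperature.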
* hit, by the source's call; u = inconclusive; x = no result given; [ ] = remark or other dose. Calls come from the whole dose curve; as a rule, active = well fitted curve in the direction sought with a large enough effect; inconclusive = small, poorly fitted or top-dose-only effect, or another doubt; inactive = no such curve, though single readings can be large; an effect the other way counts as inactive or inconclusive. % is set by controls: 0 for no effect and ±100 for the full control effect; potency is the fitted concentration of half-maximal effect.

SMILES	VP16 counter	Luc counter	RORgamma inh
S=C(N/N=C/c1ccccc1Cl)Nc1ccccc1	0%	-8%	0.71µM*
C/C(=N\N=C1\NC(=O)C(CC(=O)O)S1)c1ccccn1 (stereo not drawn)	4%	x	-28%
COc1ccc(OCCC(=O)NC2=NCCS2)cc1	-21%	0%	u
CCOC(=O)C1CCCN(C(=O)c2ccc(C)c(NC(=O)C3=C(C)OCCS3)c2)C1 (stereo not drawn)	12%	x	12%
CCCC(=O)NC(c1ccc(OC)cc1)c1c(O)ccc2ccccc12 (stereo not drawn)	6%	x	2%
Cn1cc(CN2CCC[C@H]2CO)c(-c2cccc(Cl)c2)n1	0%	1%	-2%
COc1ccccc1CNCc1cccc(Oc2ccccc2)c1	8%	0%	-3%
CC1CC(N(C(=O)c2ccco2)c2ccccc2)c2ccccc2N1 (stereo not drawn)	-2%	-3%	3%
O=C1C(=O)c2c(C(=O)c3ccccc3)coc2-c2ccccc21	3.5µM*	-5%	6.3µM*
CC(=O)C1=C(c2ccccc2)NC(=S)NC1c1ccc(O)c(O)c1 (stereo not drawn)	4%	5%	-30%
CC1(OC(=O)c2ccc(Cl)nc2)C(=O)C=c2cc(-c3ccsc3)ncc2=C1OC(=O)C1CCCC1 (stereo not drawn)	x	-5%[7.66 µM]	x
O=c1[nH]c2cc(Cl)c(Cl)cc2[nH]c1=O	-12%	-2%	20%
Cc1cc2c(cc1S(=O)(=O)CCC(=O)N(C)Cc1ccccc1)OCC(=O)N2	2%	x	4%
CCN(CC)CCn1c(=S)[nH]c2cc(C(=O)N3CC=C(c4ccccc4)CC3)ccc2c1=O	7%	-1%	-12%
O=C(c1ccccc1)N1CCC(c2nc(-c3ccc(S(=O)(=O)NCC4CCCO4)cc3)no2)CC1 (stereo not drawn)	8.9µM*	24%	-43%
CSc1nnc(NC(=O)c2nc(S(=O)(=O)Cc3ccccc3)ncc2Cl)s1	u	x	13µM*
CCN(CC(=O)Nc1ccc(Br)c(C)c1)CC(=O)NC(C)C	5%	3%	19%
NC(=O)C1CCN(C(=O)COc2ccc(S(=O)(=O)NCc3ccccc3)cc2Cl)CC1	-4%	-1%	15%
Cc1ccc(C(=O)NC(=S)Nc2ccc(NC(=O)c3cccc(Cl)c3)cc2)cc1	10µM*	1%	u
Cc1cccc(NC(=O)c2nc[nH]c2C(=O)N[C@@H](CC(C)C)C(=O)OCc2ccccc2)c1	10µM*	x	3.5µM*
CN1C(=O)NC(c2ccccc2)(C(F)(F)F)S/C1=C(/C#N)c1nnc(N2CCOCC2)n1-c1ccccc1 (stereo not drawn)	u	1%	14µM*
CC(C)c1ccc(C(=O)Nc2ccc(CN3CCOCC3)cc2)cc1	u	x	-21%
CCc1ccc(NC(=O)CC2NCCNC2=O)cc1 (stereo not drawn)	7%	2%	10%
Cc1cc(NS(=O)(=O)c2ccc(NC(=O)c3cc4cc(Br)ccc4oc3=O)cc2)no1	5%	1%	-1%
CCCc1[nH]n(-c2nc3ccccc3s2)c(=O)c1C=NCCCN(CC)CC	-19%	1%	20µM*
SMILES	VP16 counter	Luc counter	RORgamma inh
CCOc1ccc(NC(=O)N(CCN(C)C)C(C)c2ccncc2)cc1 (stereo not drawn)	-5%	-1%	-1%
CC(C)[C@@H](CC(=O)N[C@@H]1CCNC[C@H]1C(=O)N[C@H](CC(=O)N[C@@H](CCC(=O)O)CC(=O)O)Cc1ccccc1)NC(=O)C[C@H](Cc1ccccc1)NC(=O)[C@@H]1CNCC[C@H]1N	-4%	-5%	40%
O=C(Nc1ccon1)c1ccc(Cl)c(S(=O)(=O)N2CCCCC2)c1	2.2µM*	x	1.4µM*
CC(C)(Oc1ccc(Cl)cc1)C(=O)OCn1nnc2ccccc2c1=O	2.5µM*	3%	u
CCOCCCNC(=O)c1cn(CC)c2ccc(S(=O)(=O)N3CCCC3)cc2c1=O	-1%	x	3%
COc1ccc(OCC(=O)Nc2nc3ccc(NC(C)=O)cc3s2)cc1	-19%	3%	1%
O=C1CC(c2ccccc2)CC2=C1C=Nc1ccccc1N2 (stereo not drawn)	2%	3%	33%
O=C(Nc1cccc(C(F)(F)F)c1)C(=O)N1CCCCC1	-1%	x	20%
O=C(COC(=O)c1ccc(Br)cc1)NCCC1=CCCCC1	-3%	-2%	17%
COc1cccc(-c2c(C(=O)N/N=C/c3ccoc3)nnn2-c2nonc2N)c1	u	x	13µM*
Cc1ccc(C(=O)NC(=S)Nc2ccc3c(c2)OCCO3)c(C)c1	u	0%	4.5µM*
Cc1cnc(C(=O)Nc2cccc3cccnc23)cn1	0.2µM*	-6%	0.079µM*
COc1ccc(N(C(C)C(=O)Nc2cccnc2)S(C)(=O)=O)cc1 (stereo not drawn)	8%	-4%	6%
c1csc(CNc2nc(-c3ccoc3)nc3ccccc23)c1	6%	x	u
CCOC(=O)C1CCCN(S(=O)(=O)c2cc(C(=O)OC)n(C)c2)C1 (stereo not drawn)	16µM*	x	42%
CCCCN(CC)CCCNC(=O)c1ccc2c(c1)N(CC)C(=O)c1ccccc1S2(=O)=O	3%	x	7%
O=C(O)c1ccc2c3n(nc2c1)-c1ccc(Cl)cc1CO3	3.2µM*	x	7.1µM*
COC(=O)c1ccc(S(=O)(=O)N2CCCN(Cc3cccc(Br)c3F)CC2)n1C	-19%	x	u
COC(=O)CC1C(=O)NCCN1C(=S)NC(=O)c1sc2ccccc2c1Cl (stereo not drawn)	7.1µM*	4%	0.63µM*
CN1CCN(c2ccnc(-c3ccc(N(C)C)cc3)n2)CC1	-9%	x	3%
CCOC(=O)C1=NN(c2ccccc2C)C2=NC(C)=C(C(=O)OC)C(c3cccc(OC)c3)N12 (stereo not drawn)	-7%	-2%	13%
Cc1ccccc1CN1CCN(CC(=O)NC(C)c2ccccc2)CC1 (stereo not drawn)	-3%	x	3%
CC(C)OC(=O)C(C#N)c1nc2ccccc2nc1N1CCCC1 (stereo not drawn)	2%	4%	5%
O=C(CCC(=O)N1CCN(Cc2ccc(F)cc2)CC1)Nc1nnc(C2CCCCC2)s1	-11%	x	21%
COC(=O)c1ccc(NC(=O)c2nc(S(=O)(=O)Cc3cccc(C)c3)ncc2Cl)cc1	4.5µM*	x	6.3µM*
SMILES	VP16 counter	Luc counter	RORgamma inh
Cc1ccc(NC(=O)/C=N/OCC(=O)NCc2ccccc2Cl)cc1	-5%	x	17%
O=C(O)c1ccc(N=C2SCC(=O)N2Cc2ccccc2)cc1	-2%	-5%	4%
O=C(c1ccc(Cl)cc1)C1C2C(=O)N(c3ccccc3)C(=O)C2C2CCCN21 (stereo not drawn)	-3%	2%	-31%
O=C(CN(C(=O)CCC(=O)Nc1nccs1)C1CCCC1)NCc1ccc2c(c1)OCO2	-4%	2%	-9%
c1ccc(C2CC(c3ccccc3)C(c3ccccc3)N2)cc1 (stereo not drawn)	1%	x	19%
CC1=CC2C(CC1=O)C(C)=CCC2C(C)C (stereo not drawn)	3%	-1%	-2%
CN1C(c2ccc(F)cc2)=CS/C1=C(/C#N)c1nnc(N2CCOCC2)n1-c1ccccc1	-1%	-2%	-20%
C/C(=N\OCc1nc2ccccc2c(=O)n1/N=C/c1cc([N+](=O)[O-])ccc1O)c1ccccc1	u	x	10µM*
Cn1c(OCc2ccc3c(c2)OCO3)nc2c1c(=O)n(Cc1ccc(Cl)c(Cl)c1)c(=O)n2C	-1%	-3%	19%
Cc1cccc2sc(N)nc12	6%	x	5%
Cc1ccc(S(=O)c2snnc2C)cc1 (stereo not drawn)	-6%	x	4%
Cc1ccc(S(=O)(=O)Nc2ccc(O)c3cccnc23)cc1	u	x	10µM*
Nc1nc(SCCO)[nH]c(=O)c1NC(=O)c1ccc(Br)o1	-1%	x	2%
O=C(N/N=C/C1CC=CCC1)c1ccc(O)cc1O (stereo not drawn)	2.8µM*	-1%	1.1µM*

From PubChem BioAssay
